From PubChem BioAssay
Pol kappa inh-1 – DNA polymerase kappa (human) inhibition; Q9UBT6; purified Pol kappa, fluorescent DNA synthesis assay, 10 min; Potency, µM (series often up to 107 µM), for the others: top-dose activity, negative = inhibition, usual class: inhibitors; 0.53% of 400,000 active; further: on the % scale 0 is the no-effect control and ±100 the full control effect
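Here, compound and 10 nM enzyme are combined for 15 min at room temperature; adding 50 nM substrate (final) starts DNA synthesis, tracked by fluorescence at 0 and 10 min against buffer-only wells.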
Pol beta inh – inhibitors of human DNA polymerase beta; Potency, µM (doses to about 114 µM), for the others: at the top dose activity change, negative = inhibition, hits mostly inhibitors; P06746; Pol beta primer extension/strand displacement, fluorescence kinetic; AID 485314; 1.3% of 340,000 active; further: on the % scale 0 is the no-effect control and ±100 the full control effect
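Enzyme-only controls used 10 nM Pol beta; buffer lacking enzyme served as negative control. Compound preincubated 15 min, then 50 nM substrate added; 0 and 10 min reads at room temperature.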
FEN1 inh-1 – human FEN1 inhibition; Potency, µM (doses to about 114 µM), for inactives: at the top dose activity change, negative = inhibition, usual class: inhibitors; P39748; 0.35% of 390,000 active; AID 588795; Recombinant FEN1 flap cleavage, fluorescence, 15 min; further: on the % scale 0 is the no-effect control and ±100 the full control effect; nearly all actives have a fitted effect of over 65% in size
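Reaction started by adding substrate (50 nM final) to 10 nM enzyme after 15 min room-temperature compound preincubation. Reads at 0 and 15 min, with data normalized and fitted to a four-parameter Hill equation.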
WRN helicase inh-1 – inhibitors of human WRN helicase | Q14191 | WRN helicase unwinding, fluorescent forked duplex, kinetic | Potency, µM (highest dose often 114 µM), for the others: top-dose activity change, negative = inhibition, hits mostly inhibitors | 0.46% of 360,000 active | AID 651768; further: on the % scale 0 is the no-effect control and ±100 the full control effect; nearly all actives have a fitted effect of over 55% in size
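Enzyme (20 nM final) and test compound sit together 15 min at room temperature before substrate addition. Substrate is a single-forked duplex oligonucleotide (100 nM) labelled with fluorophore and quencher, with 2 mM ATP; helicase unwinding raises red fluorescence, read kinetically.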
Pol eta inh-1 – inhibitors of human DNA polymerase eta; Q9Y253; recombinant Pol eta, fluorescent DNA replication assay; Potency, µM (titrated, usually from 114 µM), without a hit: top-dose activity change, negative = inhibition, hits mostly inhibitors; 1.2% of 390,000 active; AID 588591; further: on the % scale 0 is the no-effect control and ±100 the full control effect
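Fluorescent replication assay: 50 nM final substrate added after a 15 min room-temperature compound preincubation with 10 nM enzyme. Signal taken at 0 min and again at 10 min.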
Pol iota inh – inhibitors of human DNA polymerase iota; AID 588590; Q9UNA4; Potency, µM (titrated, usually from 115 µM), for the others: top-dose activity, negative = inhibition, actives largely listed as inhibitors; Pol iota fluorescent replication assay, 10 min; 1% of 390,000 active
Target sequence (Q9UNA4 whole entry, looked up): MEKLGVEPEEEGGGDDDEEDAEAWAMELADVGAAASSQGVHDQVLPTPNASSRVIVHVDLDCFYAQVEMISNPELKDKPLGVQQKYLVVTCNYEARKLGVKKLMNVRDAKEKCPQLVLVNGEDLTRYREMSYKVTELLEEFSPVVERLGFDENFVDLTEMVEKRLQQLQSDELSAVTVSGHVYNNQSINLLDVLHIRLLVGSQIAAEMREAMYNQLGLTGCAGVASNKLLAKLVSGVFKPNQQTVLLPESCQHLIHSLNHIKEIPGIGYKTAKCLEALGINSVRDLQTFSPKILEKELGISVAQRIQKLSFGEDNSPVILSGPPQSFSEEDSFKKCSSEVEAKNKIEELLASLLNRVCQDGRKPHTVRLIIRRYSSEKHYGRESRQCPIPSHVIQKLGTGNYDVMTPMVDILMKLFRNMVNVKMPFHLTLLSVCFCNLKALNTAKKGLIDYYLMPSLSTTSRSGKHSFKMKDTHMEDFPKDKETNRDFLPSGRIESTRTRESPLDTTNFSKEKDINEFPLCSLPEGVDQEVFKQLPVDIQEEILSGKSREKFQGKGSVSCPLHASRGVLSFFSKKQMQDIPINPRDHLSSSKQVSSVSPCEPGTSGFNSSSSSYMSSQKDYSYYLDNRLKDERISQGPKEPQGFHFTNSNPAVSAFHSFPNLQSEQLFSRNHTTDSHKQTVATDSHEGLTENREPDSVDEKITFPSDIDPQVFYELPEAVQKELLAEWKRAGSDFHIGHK
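Fluorescent replication assay read twice, at 0 min and 10 min after adding 50 nM (final) substrate. Enzyme (10 nM) and compounds were first incubated 15 min at room temperature; enzyme-free buffer wells were negative controls.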
Pol kappa inh-2 – Pol kappa (human) inhibition, cherry-pick confirmation; purified Pol-kappa, fluorescent strand-displacement substrate; Potency, µM, usual class: inhibitors; shares compounds with Pol eta inh-1; 76% of 920 active
Pol eta inh-2 – confirmation of human DNA polymerase eta inhibitors. AID 720502. 64% of 2,600 active. Pol eta primer extension, TAMRA/BHQ fluorescence, 10 min. Potency, µM, hits mostly inhibitors. shares compounds with Pol eta inh-1
FEN1 inh-2 – FEN1 inhibition, cherry-pick retest | FEN1 flap cleavage, TAMRA/BHQ2 fluorogenic DNA substrate | shares compounds with FEN1 inh-1 | AID 720498 | Potency, µM, most hits filed as inhibitors | 79% of 880 active; further: nearly all actives have a fitted effect of over 60% in size
WRN helicase inh-2 – confirmation of human WRN helicase inhibitors. shares compounds with WRN helicase inh-1. WRN helicase DNA unwinding, fluorescence kinetic. Potency, µM (top dose mostly 57.1 µM), for inactives: at the highest dose activity, negative = inhibition, actives largely listed as inhibitors. 63% of 610 active; further: nearly all actives have a fitted effect of over 65% in size
TO DNA binding – DNA binding via thiazole orange displacement; shares compounds with WRN helicase inh-1; Potency, µM (series often up to 57.1 µM), for the others: top-dose activity change, negative = inhibition, usual class: inhibitors; thiazole orange DNA binding displacement, fluorescence; 10% of 610 active;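 further: drop in dye fluorescence marks compound binding to DNA; on the % scale 0 is the no-effect control and ±100 the full control effect; nearly all actives have a fitted effect of over 60% in size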
BLM counter – blocks human BLM helicase in WRN counterscreen; AID 720503; Recombinant BLM helicase DNA unwinding, red fluorescence; shares compounds with WRN helicase inh-1; 60% of 610 active; Potency, µM (series often up to 57.1 µM), inactives show top-dose activity change, negative = inhibition, hits mostly inhibitors; further: nearly all actives have a fitted effect of over 60% in size
* = called active by the depositor; ? = inconclusive; / = no result given; [ ] = dose if it differs, or a comment. Only some compounds are listed: those with a hit (about 2.4% of all), similar ones and a draw of the others. The call rests on the fitted dose curve; in most records, active means well fitted curve in the direction sought with a large enough effect; inconclusive means small, poorly fitted or top-dose-only effect, or another doubt; inactive means no such curve, though single readings can be large; an effect the other way counts as inactive or inconclusive. Potency means the concentration at half of the fitted maximal effect.

SMILES	Pol kappa inh-1	Pol beta inh	FEN1 inh-1	WRN helicase inh-1	Pol eta inh-1	Pol iota inh	Pol eta inh-2	others
CN(CC(=O)O)C(=O)[C@H](Cc1ccccc1)NC(=O)[C@@H](CCCN=C(N)N)NC(=O)[C@@H](N)Cc1ccc(O)cc1	14%[60.1 µM]	/	/	/	/	/	/
O=C(O)Cn1cc(/C=C2\C(=O)NC(=O)N(c3ccc(Br)cc3)C2=O)c2ccccc21	-17%	22%	?	?	?	32µM*	/	WRN helicase inh-2=-27%;TO DNA binding=-4%;BLM counter=17µM*
Cc1ccccc1-n1c(O)c(/C=C2/C(c3ccccc3)=Nc3ccccc32)c(=O)[nH]c1=O	-11%	39%	-19%	?	-11%	-13%	/
C=CCN1C[C@H](C)N([C@H](c2ccc(C(=O)N(CC)CC)cc2)c2cccc(O)c2)C[C@H]1C	-11%[19.4 µM]	/	/	/	/	/	/
Cc1ccc(NC(=O)C2CCCN(c3ncnc4onc(C)c34)C2)c(Cl)c1 (stereo not given)	4%	-15%	18%	/	-16%	31%	/
CCN(CC)c1ccc(/C=C2\C(=O)NC(=O)N(Cc3ccco3)C2=O)cc1	79µM*	?	?	28µM*	22µM*	20µM*	?	Pol kappa inh-2=34*;WRN helicase inh-2=?;TO DNA binding=1%;BLM counter=?
CCN1C(=O)NC(=O)/C(=C\c2ccc(N3CCOCC3)cc2OC)C1=O	/	-1%	/	/	/	/	/
CN1CCC(N(C)c2nc(-c3ccc([N+](=O)[O-])cc3)nc3ccccc23)CC1	-28%	11µM*	35µM*	-24%[57.1 µM]	-23%	?	/	FEN1 inh-2=34*
CC1=C(O)C(=O)C=C2C1=CC=C1C2(C)CCC2(C)C3CC(C)(C(=O)O)CCC3(C)CCC12C (stereo not given)	32µM*	/	40µM*	25µM*	7.9µM*	3.5µM*	34*	WRN helicase inh-2=?;TO DNA binding=-19%;BLM counter=22µM*
Cc1ccccc1-n1c(O)c(/C=C/C=Nc2ccccc2)c(=O)[nH]c1=O	-14%	-3%	-9%	?	?	79µM*	/	FEN1 inh-2=85*
O=C(N/N=C/c1c(O)n(C2CCCCC2)c(=S)[nH]c1=O)c1ccccc1	10%	20%	1%	-7%	-10%	25%	/
Cc1cc(/C=C2\C(=O)NC(=O)N(C)C2=O)c(C)n1-c1ccc2c(c1)OCO2	-40%	?	-2%	-15%	?	?	/
Nc1ccc2ccc3cccc[n+]3c2c1	-26%	4%	50µM*	-10%[11.6 µM]	?	3%	/	FEN1 inh-2=?
COP(=O)(OC)C(Nc1ccc([N+](=O)[O-])cc1)c1ccccc1 (stereo not given)	-2%	20%	1%	-12%	1%	127%	/
CCC[C@@H]1CC2=CC(=O)CC[C@]2(C)[C@@H]2CC[C@@]3(C)[C@H](CC[C@]3(O)CCC(=O)O)[C@H]12	-7%[19.4 µM]	/	/	/	/	/	/
COc1ccc(-c2cc(=O)c3cc(OCC(=O)OC(C)C)ccc3o2)cc1	-1%	-2%	24%	/	-8%	-7%	/
CC[C@@]1(O)C(=O)OCc2c1cc1n(c2=O)-c2cc3ccccc3nc2C1	5%[60.1 µM]	/	/	/	/	/	/
Cc1ccc2c(c1Cl)NC(C(=O)O)C1CC(Sc3ccccc3[N+](=O)[O-])C(Cl)C21 (stereo not given)	?	?	?	-9%[11.6 µM]	45µM*	?	?
CCOC(=O)c1ccc(N2C(=O)c3n[nH]c(-c4cccs4)c3C2c2ccc(OC)cc2OC)cc1 (stereo not given)	-15%	2%	-15%	/	-16%	41%	/
CC(C)CN1CC[C@@]2(CCCN(C(=O)Oc3ccccc3)C2)C1	-4%[60.1 µM]	/	/	/	/	/	/
CCCCC(=O)N/N=C/c1c(O)n(Cc2ccco2)c(=O)[nH]c1=O	-7%	?	-6%	-27%	?	?	/
COC(=O)[C@@]1(O)C[C@@H]2O[C@@]1(C)n1c3ccccc3c3c4c(c5c6ccccc6n2c5c31)C(=O)NC4	13%[60.1 µM]	/	/	/	/	/	/
O=C1NC(=S)NC(=O)C1=Cc1cccc2cc3ccccc3cc12	-4%	-4%	?	?	50µM*	35µM*	?	WRN helicase inh-2=?;TO DNA binding=-5%;BLM counter=?
Cc1nc2ccccc2c(=O)n1-c1nccs1	/	/	/	9%[57.1 µM]	/	/	/
O=C1NC(=O)C(=Cc2coc3ccccc3c2=O)C(=O)N1	-4%	2%	-19%	-2%	-7%	10%	/
CC(C)(O)C1C2OC(=O)C1[C@]1(O)CC3O[C@@]34C(=O)OC2[C@@]14C (stereo not given in full)	-6%[60.1 µM]	/	/	/	/	/	/
O=C1NC(=O)N(c2ccccc2)C(=O)/C1=C\c1ccc([N+](=O)[O-])s1	28µM*	?	32µM*	28µM*	10µM*	?	34*	FEN1 inh-2=19*;WRN helicase inh-2=?;TO DNA binding=-15%;BLM counter=17µM*
CN1C(=O)/C(=C\c2ccc(Br)s2)C(=O)NC1=S	-29%	?	?	18µM*	?	?	/	WRN helicase inh-2=?;TO DNA binding=-4%;BLM counter=?
Cc1cc(/C=C2\C(=O)NC(=O)N(c3ccc(F)cc3)C2=O)c(C)n1-c1cccc(C(=O)O)c1	?	28µM*	-6%	-11%[11.6 µM]	22µM*	22µM*	?	Pol kappa inh-2=38*
C[C@H](CCC(=O)O)[C@H]1CC[C@@H]2[C@H]3CC[C@H]4C[C@@H](O)CC[C@@]4(C)[C@H]3CC[C@]21C	-5%[12 µM]	/	/	/	/	/	/
